Shown are actives, neighbours in structure and some others; about 2.4% of the full set was active somewhere.
NSD2 HMT inh: blocks human histone methyltransferase NSD2 | 310,000 tested, 0.54% active | NSD2 peptide methylation, AlphaScreen, 120 min | inhibition, % at 12.5 µM
Target sequence (O96028 whole entry, looked up): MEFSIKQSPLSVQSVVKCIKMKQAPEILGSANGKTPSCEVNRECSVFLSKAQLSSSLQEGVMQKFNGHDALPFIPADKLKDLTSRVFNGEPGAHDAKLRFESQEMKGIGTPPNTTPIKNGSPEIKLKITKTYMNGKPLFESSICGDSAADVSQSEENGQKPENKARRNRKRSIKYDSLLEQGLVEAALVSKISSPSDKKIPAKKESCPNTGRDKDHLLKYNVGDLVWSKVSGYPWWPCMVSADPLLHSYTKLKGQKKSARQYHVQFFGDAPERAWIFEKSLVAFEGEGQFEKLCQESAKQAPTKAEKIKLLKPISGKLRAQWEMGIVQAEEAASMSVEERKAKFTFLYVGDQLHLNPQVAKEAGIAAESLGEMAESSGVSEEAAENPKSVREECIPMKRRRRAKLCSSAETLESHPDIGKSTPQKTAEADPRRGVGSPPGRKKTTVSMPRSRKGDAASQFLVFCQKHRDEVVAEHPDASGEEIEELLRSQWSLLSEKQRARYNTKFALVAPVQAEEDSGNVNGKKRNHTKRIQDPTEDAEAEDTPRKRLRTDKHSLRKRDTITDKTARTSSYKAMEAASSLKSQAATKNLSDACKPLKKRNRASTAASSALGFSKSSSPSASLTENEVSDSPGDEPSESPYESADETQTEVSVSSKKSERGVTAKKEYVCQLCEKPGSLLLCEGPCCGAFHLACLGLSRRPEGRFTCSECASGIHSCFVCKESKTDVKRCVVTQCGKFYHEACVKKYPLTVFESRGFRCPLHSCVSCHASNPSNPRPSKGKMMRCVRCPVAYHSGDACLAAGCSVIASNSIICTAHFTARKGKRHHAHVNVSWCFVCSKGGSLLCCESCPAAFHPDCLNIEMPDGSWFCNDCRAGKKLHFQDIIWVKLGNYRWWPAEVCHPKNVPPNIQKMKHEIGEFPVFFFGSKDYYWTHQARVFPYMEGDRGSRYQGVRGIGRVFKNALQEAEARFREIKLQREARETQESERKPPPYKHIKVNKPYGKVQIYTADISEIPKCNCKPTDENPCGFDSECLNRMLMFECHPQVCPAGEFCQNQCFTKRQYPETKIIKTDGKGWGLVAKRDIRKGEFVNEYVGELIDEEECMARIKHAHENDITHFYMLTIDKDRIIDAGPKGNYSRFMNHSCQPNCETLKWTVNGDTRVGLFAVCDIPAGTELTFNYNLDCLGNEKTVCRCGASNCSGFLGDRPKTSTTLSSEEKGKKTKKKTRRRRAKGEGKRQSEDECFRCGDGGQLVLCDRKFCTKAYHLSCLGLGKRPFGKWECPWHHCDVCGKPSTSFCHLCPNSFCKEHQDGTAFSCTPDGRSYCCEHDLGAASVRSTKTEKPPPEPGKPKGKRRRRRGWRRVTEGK
Wnt bcat act: activators of Wnt/beta-catenin signaling; Wnt/beta-catenin reporter cell assay, activator, plate reader; activation, % at 9.35 µM; 300,000 tested, 1.2% active; AID 743398; in the data active means activation above about 30%, passing the limit was not always enough;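 further: 0% = neutral control wells and 100% = positive control wells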
Dyrk1A ADPGlo: blocks rat Dyrk1A kinase activity | 310,000 tested, 0.43% active | inhibition, % at 12.5 µM | ADP-Glo luminescence, NFATc1 peptide | AID 504441 | Q63470;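 further: plate controls were vehicle with enzyme for no effect and no enzyme for full effect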
MITF act: MITF TRPM1 promoter activation in melanoma cells. SK-MEL-5 TRPM1-promoter luciferase, 24 h; % of positive control, neutral wells = 0. activation, % at 12.5 µM. 300,000 tested, 0.75% active. AID 588334;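 active means mean activation of at least 80% with every replicate also reaching 80%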;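 further: 0% = neutral control wells and 100% = parthenolide positive control wells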
miR-122 sensor: blocks miR-122 activity in Huh7 sensor cells | Huh7 miR-122 Renilla luciferase sensor, 48 h; neutral wells = 0, positive control = 100 | activation (reporter increase), % at 12.5 µM | 340,000 tested, 0.3% active;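 active means mean replicate activation score at least 90 and every replicate individually at or above 90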;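 further: higher luciferase means less miR-122 activity so hits act as miR-122 inhibitors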
GSIS activator: GLuc luminescence reporter in INS-1E cells, primary screen for activators of glucose-dependent secretion of insulin; activation, % at 16.6 µM; INS-1E GLuc reporter insulin secretion, 2-3 h; 370,000 tested, 0.61% active;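 active means lowest replicate activation of at least 40%, so every replicate reaches that level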;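 further: 0% = median of neutral control wells and 100% = median of IBMX positive control wells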
* hit, by the source's call; nt = no result shown; ! = not active in a repeat; [ ] = remark or other dose. Unless noted, no stated cut-off is given here; in the data, active means inhibition above about 50%; inactive means the rest.

SMILES	NSD2 HMT inh	Wnt bcat act	Dyrk1A ADPGlo	MITF act	miR-122 sensor	GSIS activator
Nc1nc(-c2ccc(NC(=O)c3ccco3)cc2)cs1	-0.9	42.1*	0.9	-5.9	-4.6	nt
Cc1ccc(-c2cnc3cccnn23)cc1F	-21.5	1.0	nt	nt	7.2	45.7*
O=C(NOCc1ccccc1)c1ccccc1	nt	32.0*	-4.3	34.1	-3.5	-0.8
COc1cc(S(=O)(=O)NCc2ccncc2)c(OC)cc1Br	-1.9	-1.8	-1.5	-6.8	nt	12.2
CNC(=S)Nc1ccc(N2CCCC2)c(S(=O)(=O)Nc2ccc(OC)cc2)c1	1.1	1.9	4.0	-8.5	109.0*	6.0
COc1ccc2c3c(n(C)c2c1)[C@H](CO)N(C(=O)C1CCC1)CC31CCN(C(=O)CN(C)C)CC1	nt	nt	nt	nt	nt	13.7
Cc1nnc(NC(=O)c2cccc(S(=O)(=O)N3CCCC3)c2)s1	-1.8	0.7	-3.1	-8.2	2.0	28.2
CCOC(=O)c1c(S(=O)(=O)NCCc2ccc(OC)c(OC)c2)c(C)n(C)c1C	2.8	0.6	-4.9	2.5	nt	51.2*
CCc1nnc(NC(=O)CSc2ncnc3c2cnn3-c2ccc(OC)cc2)s1	-1.7	37.9*	nt	13.8	-7.4	8.9
O=C(c1cc(-c2ccccc2)on1)N1CCCCCC1	-1.4	37.1*	-0.5	140.7*	-0.6	3.8
C/C(=N\OC(=O)c1ccc(C)cc1)c1sc(C)nc1C	-1.5	nt	10.1	23.3	-1.9	nt
COc1ccccc1C(=O)Nc1ccc2c(c1)OC[C@@H](C)N(CC1CC1)C[C@H](C)[C@@H](OC)CN(C)C2=O	nt	nt	nt	nt	0.3[16.7 µM]	-7.8
C=C1C(=O)O[C@H]2C[C@]3(C)C([C@@H](OC(=O)/C(C)=C/C)[C@H]12)[C@](C)(O)CC[C@H]3O (stereo partly drawn)	-0.4	-0.1	1.8	1.2	-5.7	12.4
CCCc1cc(N2CCCC(C(=O)NCc3ccc4c(c3)OCO4)C2)n2ncnc2n1 (stereo not drawn)	0.6	-1.3	4.0	-6.4	23.2	54.4*
C=CCOc1ccc2c(OC)c3ccoc3nc2c1OC	-1.2	35.4*	2.0	26.5	-2.5	nt
Cc1nc2cc(NS(=O)(=O)c3c(C)c(C)cc(C)c3C)ccc2s1	-3.1	nt	-0.2	-20.8	312.6*	nt
O=C1NC(=S)SC1=Cc1ccc2c(c1)OCO2	-3.4	2.6	48.8	1.6	-3.1	23.4
CCOc1ccccc1NC(=O)Cn1nnc(C(=O)NCc2ccco2)c1N	3.1	nt	2.9	-42.7	136.3*	nt
C[C@@H]1CN([C@H](C)CO)S(=O)(=O)c2ccc(-c3cccc(F)c3)cc2O[C@@H]1CN(C)S(C)(=O)=O	nt	nt	nt	nt	30.2[16.7 µM]	-9.3
O=C(O)c1ccc(-n2c(/C=C/c3cccc([N+](=O)[O-])c3)nc3ccccc3c2=O)cc1	4.4	-0.6	1.4	-2.2	-3.0	-23.8
O=C(Nc1ccc(C(F)(F)F)cc1)N[C@@H]1C=C[C@H](CC(=O)N2CCCCC2)O[C@H]1CO	nt	nt	nt	nt	-13.9[16.7 µM]	-12.8
O=C(C[C@@H]1C[C@@H]2c3cc(NC(=O)Nc4ccccc4F)ccc3O[C@@H]2[C@@H](CO)O1)NCC1CC1	nt	nt	nt	nt	-0.7[16.7 µM]	12.4
COc1ccc(-c2c(C)oc3cc(O)cc(O)c3c2=O)cc1OC	nt	0.1	-0.5	-1.9	-1.8	-5.6
CC(C)c1cc(C(=O)Nc2cccc(Cl)c2)no1	-3.8	nt	-0.3	89.6*	-16.1	-25.2
COc1ccccc1NC(=O)CCNS(=O)(=O)c1ccc2[nH]c(=O)oc2c1	6.2	-0.5	5.3	2.7	8.3	6.5
SMILES	NSD2 HMT inh	Wnt bcat act	Dyrk1A ADPGlo	MITF act	miR-122 sensor	GSIS activator
Cc1ccc(SCC(=O)NC(C)(C)C)cc1	-3.7	33.2*	-3.9	nt	-5.5	nt
O=C(c1ccc(F)cc1)N1C[C@@H]2N[C@H](C1)C2c1ccc(/C=C/c2ccccc2)cc1 (stereo partly drawn)	nt	nt	nt	nt	nt	119.2*!
Clc1cc(Cl)cc(Nc2ncnc(-n3cccc3)n2)c1	-1.7	0.8	nt	nt	1.8	10.7
Cc1cccc(NC(=O)COc2ccc3c(c2)CCC3)n1	-7.8	1.7	12.0	101.4*	2.2	-7.6
Cc1cccc(C2NC(=O)c3c(sc(C)c3C)N2)c1O (stereo not drawn)	3.6	nt	-0.8	-8.6	7.1	-6.2
COc1ccc(CCNC(=O)CSc2ccccc2)cc1OC	-0.9	nt	0.1	1.5	nt	72.8*
CN(C)C(=O)C[C@H]1C[C@H]2c3cc(NC(=O)Nc4ccccc4)ccc3O[C@H]2[C@H](CO)O1	nt	nt	nt	nt	5.0[16.7 µM]	-7.6
CC(=O)Oc1ccc2occ(C(=O)c3ccccc3)c2c1	-1.4	-0.4	nt	nt	-12.4	8.7
COCC(=O)N1CC2(C1)[C@H](c1ccc(C3=CCCC3)cc1)[C@@H](CO)N2C(=O)COC	nt	nt	nt	nt	nt	35.8
O=C(CNC(=S)NC(=O)C1CCCCC1)c1ccccc1	8.3	-0.3	18.5	87.0*	-6.1	0.9
O=C(C[C@@H]1C[C@@H]2c3cc(NC(=O)NC4CCCCC4)ccc3O[C@@H]2[C@H](CO)O1)NCC(F)(F)F	nt	nt	nt	nt	1.1[16.7 µM]	34.0
CCOC(=O)/C(C#N)=C/c1ccc(OC)c(OC)c1	3.8	-5.2	-1.7	8.1	-1.0	nt
CCCCCCCCCCCCCCCCn1cc[n+](C)c1	-4.3	-8.0	0.2	-67.6	nt	186.2*
CCCCOc1ccc(S(=O)(=O)Nc2ccc(NC(C)=O)cc2)cc1	0.1	nt	1.0	-12.4	204.7*	nt
O=C(OCC(=O)N1CCc2ccccc2C1)c1c(F)cccc1Cl	-1.7	54.9*	-4.6	114.8*	-8.6	8.3
Cc1cc(CNC(=O)c2ccc3nc(Cc4ccccc4F)oc3c2)nn1C	0.9	27.3	0.2	93.7*	-8.7	19.6
O=c1c(Cl)c(NCCO)cnn1-c1cccc(Cl)c1	-0.2	-7.6	1.6	18.3	3.1	46.4*
CO[C@H]1CC[C@@H]2CCOc3ccc(C#N)cc3C(=O)N(C)C[C@@H](C)C(=O)N(C)C[C@@H]1O2	nt	nt	nt	nt	nt	-9.3
CC(C)NC(=O)Nc1ccc2c(c1)C(=O)N([C@@H](C)CO)C[C@H](C)[C@H](CN(C)Cc1ccncc1)O2	nt	nt	nt	nt	3.3[16.7 µM]	3.1
C[C@@H]1CN([C@H](C)CO)C(=O)c2cc(-c3ccccc3F)cnc2O[C@H]1CN(C)C	nt	nt	nt	nt	0.3[16.7 µM]	16.1
CC(C(=O)Nc1ccc2c(c1)OCO2)N1CCN(C)CC1 (stereo not drawn)	4.2	1.9	-6.6	-3.4	-4.1	19.1
CC(=O)Nc1cc(-c2cccc(C(=O)NCCN(C)C)c2)cn2c(-c3cccc(C(F)(F)F)c3)cnc12	14.9	-24.0	nt	nt	-23.4	169.8*
